From PubChem BioAssay (NCI) come the findings set out here.

Compounds without any hit were thinned out: in the full panel of roughly 83,000, 20% have a hit.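 Results are percent growth after 48 hours of single-concentration exposure. 100 means growth as in untreated cells, lower positive values show inhibition; negative values down to -100 show cell death.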 Activity calls are given as the source filed them. How the source made its calls: active means growth percent below 10; inactive means the rest.

The first experiment has as its system HOP-92 NSCLC. The experiment is described as follows: NCI-60 one-dose screen, 48 h (100 = growth as untreated, 0 = no growth, -100 = all killed). The conditions noted are these: 10 µM unless noted.
`CC(C)C[C@@H](NC(=O)[C@@H](Cc1ccccc1)NC(=O)c1cnccn1)B1Oc2ccc(C[C@H](NC(=O)[C@H](Cc3ccc4c(c3)OB([C@@H](CC(C)C)NC(=O)[C@@H](Cc3ccccc3)NC(=O)c3cnccn3)O4)NC(=O)[C@@H](N)CC3CCC4OB([C@@H](CC(C)C)NC(=O)[C@@H](CC5CCCCC5)NC(=O)C5CNCCN5)OC4C3)C(=O)NCCCC[C@@H]3NC(=O)[C@@H](Cc4ccccc4)NC(=O)[C@H](CC(=O)O)NC(=O)CNC(=O)[C@H](CCCNC(=N)N)NC3=O)cc2O1` (stereo partly specified): the growth is -74.1% (active). The same measure, in the same setting: for `CCc1nc(N)nc(N)c1C#CC(C)c1cc(-c2ccnc(C)c2)c2oc(C)nc2c1` (stereo unspecified) the value was -0.67% (active); for `COc1ccc(/C=C/c2nc3ccccc3nc2/C=C/c2ccc(OC)cc2)cc1`, 92.3% (inactive); for `Cc1nc(/N=C(\N)NC(=O)Nc2cccc([N+](=O)[O-])c2)sc1C`, 84.1% (inactive). The same measure, in the same setting: for `CCCCN(CCCC)CCCn1c(-c2ccccc2)ccc1-c1ccccc1` the value was 44.7% (inactive); for `Oc1ccc(N=Cc2ccccc2O)cc1`, 75.3% (inactive); for `NC(N)=N/N=C(/c1ccccc1)c1ccc(F)cc1`, -16.9% (active). On the same count and under the same terms, the figure for `COc1ccc(Nc2nc(SC)nc(-c3cccc([N+](=O)[O-])c3)c2C#N)cc1` is 61.3% (inactive); for `COc1ccc(CCNc2nc3c(c(=O)n(Cc4ccc(Br)cc4)c(=O)n3C)n2C)cc1OC` it is 92.8% (inactive). As for `COc1cccc(Nc2nc(SC)nc(-c3cccc([N+](=O)[O-])c3)c2C#N)c1`, the growth is 62.9% (inactive).

In the case of `CCCCC/C(C=C(C#N)C#N)=C/c1ccccc1`, the growth was 112% (inactive). The same measure, in the same setting: for `Cn1c(=O)c2c(nc3n(-c4ccc(Cl)cc4Cl)c(Sc4nc(-c5ccccc5)c(C#N)c(=O)[nH]4)cn23)n(C)c1=O` the value was 34.4% (inactive); for `Cc1ccc(C2=NN3C(C2)c2cc(Br)ccc2OC32CCN(Cc3ccccc3)CC2)o1` (stereo unspecified), 80% (inactive). The same measure, in the same setting: for `CCCCCCN(CCCCCC)C(=N)c1ccnc2ccccc12` the value was 57.5% (inactive); for `O=C1Nc2c(ccc(Cl)c2Cl)/C1=C\c1ccc(C(F)(F)F)cc1`, 57.8% (inactive); for `C=CC(=O)Nc1cccc(-c2nc(SC)nc(NCc3ccccc3)c2C#N)c1`, 48.1% (inactive). In the case of `CC1=CC(C)(C)Nc2ccc(Cc3ccc4c(c3)C(C)=CC(C)(C)N4)cc21`, the growth is 99.7% (inactive). As to `CCCN1CCN(c2ccc3nc(-c4ccc5nc(-c6ccc(OCC)cc6)[nH]c5c4)[nH]c3c2)CC1`, the growth was 39.3% (inactive).

Regarding `COc1ccc(C(=O)COc2ccc(/C=C3\COc4ccc(OC)cc4C3=O)cc2)cc1`, the growth was 77.7% (inactive). On to `CC(=O)O[C@H]1C(=O)[C@@]2(C)[C@H]([C@H](OC(=O)c3ccccc3)[C@]3(O)C[C@H](OC(=O)[C@H](OC(=O)CCC(=O)OC4CCC(S/N=C(N)/N=C(\N)N(C)C)CC4)[C@@H](NC(=O)c4ccccc4)c4ccccc4)C(C)=C1C3(C)C)[C@]1(OC(C)=O)CO[C@@H]1C[C@@H]2O` (stereo partly specified), for which the growth was 54.9% (inactive). On the same count and under the same terms, the figure for `CCOc1ccc(-n2nc(C(=O)Nc3cc(OC)c(OC)c(OC)c3)nc2-c2cc(OC)c(OC)c(OC)c2)cc1` is 69.9% (inactive); for `C=C1C(=O)O[C@H]2[C@H]1CC/C(COC(=O)c1cc3cc(OC)ccc3[nH]1)=C\CC[C@@]1(C)O[C@@H]21` it is -62.7% (active). The same measure, in the same setting: the figure for `COc1cc(Nc2cc(C)nc(N3CCN(c4ccnc5cc(Cl)ccc45)CC3)n2)cc(OC)c1` is 5.3% (active).

Consider `N#CN1CCC[C@H]1C(=O)N1CCc2c(-c3[nH]nc4ncccc34)cccc21`, for which the growth is -21.6% (active). On the same count and under the same terms, the figure for `Cc1cc(C)nc(SC2=C(Nc3cccc(Cl)c3)C(=O)N(Cc3ccccc3)C2=O)n1` is -7.47% [30 µM] (active); for `O=C(COc1cccc(/C=C2\COc3ccccc3C2=O)c1)Nc1nccs1` it is -3.51% (active); for `C=C(C)C(=O)Nc1ccc(NC(C)C)cc1` it is 143% (inactive).

The subject of another experiment is NCI-H522 lung. Described as above. The conditions noted are these: 10 µM unless noted.
With `COc1cc(-c2nc(C(=O)NCC(=O)NO)nn2-c2ccc(Cl)cc2)cc(OC)c1OC`, the growth is 86.8% (inactive). As for `C=C1C(=O)O[C@H]2[C@H]1CC/C(C=Nc1ccc(C(F)(F)F)cc1N)=C\CC[C@@]1(C)O[C@@H]21`, the growth was -56.6% (active). Same read-out and setting: the figure for `CSc1nc(NCCO)c(C#N)c(-c2cccc([N+](=O)[O-])c2)n1` is 92.3% (inactive); for `Cn1c(=O)[nH]c(=O)c2nc(CCC(=O)NCCC(=O)O)c(=O)[nH]c21` it is 96.5% (inactive); for `C=CC(=O)Nc1cccc(-c2nc(SC)nc(Nc3ccccc3OC)c2C#N)c1` it is 39.3% (inactive). Same read-out and setting: for `CC1=C[C@H]2c3c(c(O)c(O)c4oc5c(C)cccc5c(=O)c34)[C@H](c3cc(O)c(O)c4oc5c(C)cccc5c(=O)c34)[C@H]2C(C)(C)C1` the value was 3.27% (active). Still for that read-out and setting: for `COc1ccc(/C=C(\C#N)C(=O)Nc2cccc(Nc3nc(SC)nc(-c4cccc([N+](=O)[O-])c4)c3C#N)c2)cc1OC` the value was 97.2% (inactive); for `CCN(CC)c1ccc(/C=N\NC(=O)/C=C/C=C/c2ccc3c(c2)OCO3)c(O)c1`, 12.5% (inactive); for `CC(C)(C)c1cc(/C=N\NC(=O)/C=C/C=C/c2ccc3c(c2)OCO3)c(O)c(C(C)(C)C)c1`, 80.1% (inactive). In the case of `CN(C)CCCNc1c2ccccc2nc2ccccc12`, the growth is 93.7% (inactive). Same read-out and setting: the figure for `CN1CCN(c2nc(NCCCCNc3ccnc4cc(Cl)ccc34)c3ccccc3n2)CC1` is 39.8% (inactive); for `COc1cc2c(cc1-c1c(C)noc1C)ncc1nc(C3CCOCC3)n([C@@H](C)COC(F)F)c12` it is 33.9% (inactive); for `CC(C)C[C@@H](NC(=O)[C@@H](Cc1ccccc1)NC(=O)c1cnccn1)B1Oc2ccc(C[C@H](NC(=O)[C@H](Cc3ccc4c(c3)OB([C@@H](CC(C)C)NC(=O)[C@@H](Cc3ccccc3)NC(=O)c3cnccn3)O4)NC(=O)[C@@H](N)CC3CCC4OB([C@@H](CC(C)C)NC(=O)[C@@H](CC5CCCCC5)NC(=O)C5CNCCN5)OC4C3)C(=O)NCCCC[C@@H]3NC(=O)[C@@H](Cc4ccccc4)NC(=O)[C@H](CC(=O)O)NC(=O)CNC(=O)[C@H](CCCNC(=N)N)NC3=O)cc2O1` (stereo partly specified) it is -43.4% (active). Same read-out and setting: for `CCc1nc(N)nc(N)c1C#CC(C)c1cc(-c2ccnc(C)c2)c2oc(C)nc2c1` (stereo unspecified) the value was 18.2% (inactive); for `COc1ccc(/C=C/c2nc3ccccc3nc2/C=C/c2ccc(OC)cc2)cc1`, 94% (inactive); for `Cc1nc(/N=C(\N)NC(=O)Nc2cccc([N+](=O)[O-])c2)sc1C`, 49.2% (inactive). For `CCCCN(CCCC)CCCn1c(-c2ccccc2)ccc1-c1ccccc1`, the growth is 58.3% (inactive). On the same count and under the same terms, the figure for `Oc1ccc(N=Cc2ccccc2O)cc1` is 81.3% (inactive). As for `NC(N)=N/N=C(/c1ccccc1)c1ccc(F)cc1`, the growth is -44.8% (active). As for `COc1ccc(Nc2nc(SC)nc(-c3cccc([N+](=O)[O-])c3)c2C#N)cc1`, the growth was 80.8% (inactive). On the same count and under the same terms, the figure for `COc1ccc(CCNc2nc3c(c(=O)n(Cc4ccc(Br)cc4)c(=O)n3C)n2C)cc1OC` is 84.2% (inactive); for `COc1cccc(Nc2nc(SC)nc(-c3cccc([N+](=O)[O-])c3)c2C#N)c1` it is 72.1% (inactive). The same measure, in the same setting: the figure for `CCCCC/C(C=C(C#N)C#N)=C/c1ccccc1` is -10.1% (active); for `Cn1c(=O)c2c(nc3n(-c4ccc(Cl)cc4Cl)c(Sc4nc(-c5ccccc5)c(C#N)c(=O)[nH]4)cn23)n(C)c1=O` it is 59.6% (inactive); for `Cc1ccc(C2=NN3C(C2)c2cc(Br)ccc2OC32CCN(Cc3ccccc3)CC2)o1` (stereo unspecified) it is 89.1% (inactive). Still for that read-out and setting: for `CCCCCCN(CCCCCC)C(=N)c1ccnc2ccccc12` the value was 71.7% (inactive).

As to `O=C1Nc2c(ccc(Cl)c2Cl)/C1=C\c1ccc(C(F)(F)F)cc1`, the growth was 76.4% (inactive).

For `C=CC(=O)Nc1cccc(-c2nc(SC)nc(NCc3ccccc3)c2C#N)c1`, the growth is 31.2% (inactive). On to `CC1=CC(C)(C)Nc2ccc(Cc3ccc4c(c3)C(C)=CC(C)(C)N4)cc21`, for which the growth is 68% (inactive). On the same count and under the same terms, the figure for `CCCN1CCN(c2ccc3nc(-c4ccc5nc(-c6ccc(OCC)cc6)[nH]c5c4)[nH]c3c2)CC1` is -3.11% (active); for `COc1ccc(C(=O)COc2ccc(/C=C3\COc4ccc(OC)cc4C3=O)cc2)cc1` it is 70.1% (inactive); for `CC(=O)O[C@H]1C(=O)[C@@]2(C)[C@H]([C@H](OC(=O)c3ccccc3)[C@]3(O)C[C@H](OC(=O)[C@H](OC(=O)CCC(=O)OC4CCC(S/N=C(N)/N=C(\N)N(C)C)CC4)[C@@H](NC(=O)c4ccccc4)c4ccccc4)C(C)=C1C3(C)C)[C@]1(OC(C)=O)CO[C@@H]1C[C@@H]2O` (stereo partly specified) it is -25.7% (active). Turning to `CCOc1ccc(-n2nc(C(=O)Nc3cc(OC)c(OC)c(OC)c3)nc2-c2cc(OC)c(OC)c(OC)c2)cc1`, the growth was 65.9% (inactive). On to `C=C1C(=O)O[C@H]2[C@H]1CC/C(COC(=O)c1cc3cc(OC)ccc3[nH]1)=C\CC[C@@]1(C)O[C@@H]21`, for which the growth is -91.4% (active). Regarding `COc1cc(Nc2cc(C)nc(N3CCN(c4ccnc5cc(Cl)ccc45)CC3)n2)cc(OC)c1`, the growth is 9% (active). As to `N#CN1CCC[C@H]1C(=O)N1CCc2c(-c3[nH]nc4ncccc34)cccc21`, the growth is -51.7% (active).

`Cc1cc(C)nc(SC2=C(Nc3cccc(Cl)c3)C(=O)N(Cc3ccccc3)C2=O)n1`: the growth is 67.9% [30 µM] (inactive). On the same count and under the same terms, the figure for `O=C(COc1cccc(/C=C2\COc3ccccc3C2=O)c1)Nc1nccs1` is -30.5% (active); for `C=C(C)C(=O)Nc1ccc(NC(C)C)cc1` it is 159% (inactive).
